Results taken from the supplement of paper PMC6555819.

Assays:
Test in all cases: PBM binding z-score (relative to random genomic background probes); higher = stronger binding; sequences stand for … in GC…GCGATTGACAGCGTAGAATGAAGG
[1] = test system: RARb homodimer (NR concentration 270 nM)
In short: (§1)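 Binding z-scores take random background probes as their reference. They come from custom Agilent 4×180K protein-binding microarrays incubated 1 h with ligand-free nuclear receptor dimers, with antibodies against each partner (one per run) detecting binding. Scanned fluorescence was regression-normalized.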

[2] = test system: RARg:RXRa (NR concentration 270 nM, RXRa partner concentration 90 nM)
In short: as §1

[3] = test system: RARg homodimer (NR concentration 270 nM)
In short: as §1

[4] = test system: RXRa DBDmut IVT, anti-RXR (DBD mutation: RXRa K156A/R161A, NR concentration 90 nM)
In short: as §1

[5] = test system: RXRa homodimer (NR concentration 180 nM)
In short: as §1

[6] = test system: THRa:RXRa (NR concentration 90 nM, RXRa partner concentration 90 nM)
In short: as §1

[7] = test system: THRa homodimer (NR concentration 90 nM)
In short: as §1

[8] = test system: VDR homodimer (NR concentration 270 nM)
In short: as §1

| Sequence | PBM binding z-score [1] | PBM binding z-score [2] | PBM binding z-score [3] | PBM binding z-score [4] | PBM binding z-score [5] | PBM binding z-score [6] | PBM binding z-score [7] | PBM binding z-score [8] |
| --- | --- | --- | --- | --- | --- | --- | --- | --- |
| CCTACTGTGCCAAGGTCATTGATCAGTCAAAGCA | 3.73 | 3.88 | 3.24 | 2.18 | 3.4 | 3.68 | 3.43 | 3.63 |
| TGAATGAGGGTAAAGATCAGGGAACGTGGCGTCG | -0.018 | 0.443 | 0.391 | -0.234 | 1.07 | 0.432 | -0.386 | -0.201 |
| GCTCGTTGGTCAGTAAAAGGTCACACACCGGTCG | 5.31 | 5.69 | 5.36 | 0.666 | 5.85 | 3.91 | 2.35 | 2.44 |
| ATCTCTAGGTAACCTAGTTCAGTGAATGCCGAAC | 1.27 | 0.609 | 0.668 | 0.329 | 0.722 | 1.61 | 0.673 | 0.972 |
| TCAGACAGGTGAAGGTAACTCCGGTACGCAGTCG | 0.814 | 0.458 | 0.575 | 1.28 | 1.11 | 1.28 | 0.325 | -0.191 |
| CAAACTAGCTCACGAAAGGTCAAAGTCGAATGAC | 4.81 | 5.46 | 5.04 | 1.31 | 6.26 | 3.62 | 0.952 | 2.53 |
| GATACAGGGTCAAGGCCAGAGTCCGCGTATTGAT | 3.62 | 5.35 | 4.89 | 1.91 | 5.5 | 3.52 | 1.37 | 1.73 |
| ACAACGAGGGCACGCTGAGTTGATAGCAGAGTAG | 0.921 | 2.12 | 2.44 | 2.16 | 1.24 | 1.75 | -0.067 | 2.04 |
| TCTTGTAGATAAATAGAGGTTAAGAAAGTGCGCT | 1.11 | 0.845 | 0.418 | 1.3 | 1.46 | 1.54 | -0.012 | 0.923 |
| ATTGAAAGGTCGTGAGGTGAGTATACAGAAAGGC | 3.49 | 4.76 | 4.06 | 1.2 | 5.39 | 3.77 | 1.94 | 1.4 |
| CAAACTAGGTCATGGTCAAAGTCGGTTTGTGCCA | 3.44 | 3.83 | 4.77 | 1.45 | 3.08 | 3.04 | 1.5 | 1.15 |
| CGTCAAAGTTCAAGGTAACGTAACAGAAAGCAGC | 3.92 | 5.25 | 5.88 | 4.03 | 4.58 | 3 | 1.32 | 3.12 |
| CGTCCAAGTTCAAGGTCAGTGAAAGAGACTCGAA | 4.11 | 4.76 | 5.33 | 4.51 | 3.82 | 3.56 | 2.47 | 4.98 |
| ATCGAAAGGCCGTGAGGTGAGTATACAGAAAGGC | 0.911 | 1.47 | 1.42 | -0.765 | 0.904 | 1.93 | 0.902 | -0.0558 |
